Screening data deposited in PubChem BioAssay by National Center for Advancing Translational Sciences (NCATS).
In the library only some 8.7% were active in any assay of this set; here they are far more common.
Pf growth 96h = inhibits malaria parasite growth, 96 h; P. falciparum luciferase reporter growth, 96 h; Potency, µM (series often up to 28.7 µM), usual class: inhibitors; 6.9% of 320,000 active
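Cell-based qHTS: luciferase-tagged P. falciparum in erythrocytes (2% hematocrit, 0.05% parasitemia final) incubated with compounds for 96 hours, 37 C, 5% CO2; luciferase detection reagent then added and luminescence measured.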
VACV mCherry inh = inhibitors of vaccinia virus infection (mCherry reporter signal) | Vaccinia virus mCherry reporter infection, fluorescence | Potency, µM (doses to about 36.5 µM), usual class: inhibitors | 0.63% of 310,000 active | AID 720579; calls by dose curve; tested in A549 cells; note: nearly all actives have a fitted effect of over 35% in size
AMA1 RON2 block = inhibitors of Plasmodium falciparum AMA1-RON2 interaction | AlphaScreen AMA1-biotinylated RON2 peptide binding | 0.2% of 360,000 active | Potency, µM (top dose mostly 58.2 µM), actives largely listed as inhibitors; note: nearly all actives have a fitted effect of over 45% in size
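AMA1 (3D7) with his tag at 25 nM final met compounds first, then biotinylated RON2 peptide at 25 nM; detection used donor plus acceptor beads, 10 µg/mL apiece, read by AlphaScreen after 30 min at room temperature.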
Pf growth 48h = P. falciparum growth inhibition at 48 hours (one generation) | Potency, µM (doses to about 28.7 µM), actives largely listed as inhibitors | 5.9% of 310,000 active | P. falciparum luciferase growth in erythrocytes, 48 h | AID 504832
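Here the parasites carry a stable luciferase gene and grow inside erythrocytes in Albumax-based RPMI medium with compound for one erythrocytic cycle. Activity is scored as loss of luminescent signal.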
VACV Venus inh = inhibitors of vaccinia virus (Venus reporter); Potency, µM (series often up to 36.5 µM), usual class: inhibitors; Vaccinia virus Venus reporter expression, fluorescence; 0.46% of 330,000 active; calls by dose curve; tested in A549 cells; note: nearly all actives have a fitted effect of over 30% in size
Of the large screens only hits and unclear results are named; the others gave an inactive call. Unless noted, calls come from the whole dose curve; as a rule, active = well fitted curve in the direction sought with a large enough effect; inconclusive = small, poorly fitted or top-dose-only effect, or another doubt; inactive = no such curve, though single readings can be large; an effect the other way counts as inactive or inconclusive.

CN1CCN(C(=O)c2ccccc2NC(=O)c2ccc(C(C)(C)C)cc2)CC1	Pf growth 96h inconclusive
CCN(CC)S(=O)(=O)c1ccc(NC(=O)c2ccc(Cl)nc2)cc1	Pf growth 96h 4.65µM, Pf growth 48h inconclusive
CCOc1ccc(S(=O)(=O)Nc2ccc(OC)c(Cl)c2)c2cccnc12	none (no result: Pf growth 96h, AMA1 RON2 block, Pf growth 48h)
Cc1cc(N/N=C/c2c[nH]c3ccccc23)c2ccccc2n1	none
O=C(Oc1ccccc1F)c1nc(SCc2ccc(F)cc2)ncc1Cl	none (no result: Pf growth 96h, AMA1 RON2 block, Pf growth 48h)
COCCOC(=O)c1c(NC(=O)CN2CCCc3ccccc32)sc(C(N)=O)c1C	Pf growth 96h 10µM, Pf growth 48h inconclusive
c1ccc2c(C3=NNC(=NC4CC4)SC3)c[nH]c2c1	none
COc1ccc(C(=O)C2C(=O)C(=O)N(Cc3ccco3)C2c2cccs2)cc1 (stereo not drawn)	none (no result: Pf growth 96h, AMA1 RON2 block, Pf growth 48h)
OCCN1CCN(C(c2cccs2)c2ccc3cccnc3c2O)CC1 (stereo not drawn)	Pf growth 48h 2.08µM (no result: VACV mCherry inh, AMA1 RON2 block, VACV Venus inh)
CCc1ccc(S(=O)(=O)c2nnn3c2nc(N(C)Cc2ccccc2)c2cc(Cl)ccc23)cc1	none (no result: Pf growth 96h, AMA1 RON2 block, Pf growth 48h)
CCOC(=O)N1CCN(Cc2nc3c(c(=O)n(C)c(=O)n3C)n2Cc2ccccc2C)CC1	Pf growth 96h inconclusive, Pf growth 48h 10µM (no result: VACV mCherry inh, VACV Venus inh)
CCC1=C(OC(=O)N(CC)CC)N2C(=O)OC(=NCCc3c[nH]c4ccccc34)[C@]2(Cc2ccccc2)[C@H]2C1=CC[C@H]1C(=O)N(CC)C(=O)[C@H]12	Pf growth 96h 13µM, Pf growth 48h 9.3µM
Clc1cccc(C2=NC(c3cccs3)=Nc3ccc(Br)cc3N2)c1	none (no result: Pf growth 96h, AMA1 RON2 block, Pf growth 48h)
Cc1cccc(N2CCN(C(=O)c3ccc4nc(N5CCC(C)CC5)sc4c3)CC2)c1C	none (no result: Pf growth 96h, AMA1 RON2 block, Pf growth 48h)
CCOC(=O)c1ccccc1NC(=O)c1cn(-c2ccc(OC)cc2)c(=O)c2ccccc12	Pf growth 96h 2.94µM, Pf growth 48h inconclusive
CCC(=O)Nc1ccc(Cl)c(NC(=O)c2cccc(OC)c2)c1	none
CCOc1cc(CN2CCC(CO)(Cc3cccc(C(F)(F)F)c3)CC2)ccc1OC	Pf growth 96h 10µM, Pf growth 48h inconclusive
CCC(C(=O)NCCC1=CCCCC1)n1nc(C)c2c(C)n(-c3ccccc3)nc2c1=O (stereo not drawn)	Pf growth 96h 11.7µM, Pf growth 48h inconclusive
CN(C)C(=O)N1CCN(S(=O)(=O)c2ccc3ccccc3c2)CC1	Pf growth 96h 10µM
Cc1ccccc1NC(=O)c1c(NC(=O)C(C)Oc2cccc(Cl)c2)sc2c1CCCC2 (stereo not drawn)	none (no result: Pf growth 96h, AMA1 RON2 block, Pf growth 48h)
Cc1ccc(O)c(N=Nc2ccc(S(=O)(=O)N3CCOCC3)cc2)c1	Pf growth 96h inconclusive, Pf growth 48h 5.22µM
COc1ccc(C)cc1NC(=O)C1CCN(S(=O)(=O)c2ccc3[nH]c4c(c3c2)CCCCC4)CC1	none (no result: Pf growth 96h, AMA1 RON2 block, Pf growth 48h)
O=[N+]([O-])c1cc(-c2nc(-c3ccncc3)no2)cc([N+](=O)[O-])c1	Pf growth 96h 1.85µM, Pf growth 48h inconclusive
COc1cccc(NC(=O)CSc2ccc3nnc(CCNC(=O)c4ccccc4)n3n2)c1	Pf growth 96h 10.4µM (no result: VACV mCherry inh, VACV Venus inh)
CN(Cc1ccccc1)C(=O)CN1C(=O)NC2(CCCCCCC2)C1=O	Pf growth 96h inconclusive, Pf growth 48h 9.3µM
COc1ccccc1NC(=O)c1ccc2c(c1)N(CC#N)C(=O)C(C)(C)O2	Pf growth 96h 12µM
O=C1CCN(CCc2ccccc2)CCN1[C@H](CSc1ccc(Br)cc1)Cc1ccccc1	Pf growth 96h 8.3µM, VACV mCherry inh inconclusive, Pf growth 48h 13µM, VACV Venus inh inconclusive
CCN(CC)CCNC(=O)c1cnn(-c2ncc3c(n2)-c2ccc(OC)cc2CC3)c1C	none (no result: Pf growth 96h, AMA1 RON2 block, Pf growth 48h)
COc1ccc(CNc2nc(NCc3ccc(OC)c(OC)c3)n(C(=O)c3cccs3)n2)cc1OC	Pf growth 96h 7.4µM, AMA1 RON2 block inconclusive, Pf growth 48h inconclusive
COc1ccc(S(=O)(=O)N(CC(=O)NCc2ccncc2)Cc2ccccc2)cc1	Pf growth 96h 5.22µM, Pf growth 48h inconclusive
Cc1ccccc1OCc1ccc(-c2nc(C#N)c(NCCCN(C)C)o2)o1	none (no result: Pf growth 96h, AMA1 RON2 block, Pf growth 48h)
CC(=O)/C(C#N)=C1\NC(=O)C(Cc2ccc(C)c(C)c2)S1 (stereo not drawn)	Pf growth 96h inconclusive, VACV mCherry inh 16µM
OC1(c2cccnc2)CCN(Cc2ccc3c(c2)CN(Cc2cc4ccccc4s2)CCO3)CC1	none (no result: Pf growth 96h, AMA1 RON2 block, Pf growth 48h)
O=C1CN(C(=O)c2ccc(Br)o2)C(c2ccccc2)c2cc(Br)ccc2N1 (stereo not drawn)	Pf growth 96h 5.86µM, VACV mCherry inh inconclusive, VACV Venus inh inconclusive (no result: Pf growth 48h)
COc1ccc(CCNC(=O)CCCn2c(=O)c3ccccc3n(CC(=O)Nc3ccc(C)cc3Cl)c2=O)cc1OC	none (no result: Pf growth 96h, AMA1 RON2 block, Pf growth 48h)
